# Experimental data as given in PubChem BioAssay.
# What was measured:
# [1] = system: Human papillomavirus type 1a protein E7 (residues 44-93); test: small molecules binding HPV E7 44-93 – biochemical, small-molecule microarray, residues 44-93, 635 nm fluorescence, primary screen (AID 1108); conditions: fluorescence 635 nm, higher = more signal;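 also: E7 fragment applied at 1 µg/mL in TBST for 1 h at 4 C; score combines spot fluorescence with its signal to noise ratio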
# [2] = hepatitis C replication reporter changes, two-sided – Huh7 cells, luciferase reporter, HCV replication inhibitor project, primary screen (AID 1109); conditions: Huh7 HCV replicon luciferase reporter, 48 h; higher = more signal;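 also: huh7 hepatoma cells harbouring a luciferase neomycin HCV replicon reporter; luciferase luminescence as measure of HCV replicon replication; test concentration not given here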
# [3] = molecular target: Left-right determination factor 2 (Homo sapiens) (UniProt O00292); test: small molecules binding LEFTY2 protein – biochemical, small-molecule microarray, 635 nm fluorescence scan, primary screen (AID 1110); conditions: higher = more signal
# Sequence of Left-right determination factor 2 (Homo sapiens) (O00292 whole entry, looked up): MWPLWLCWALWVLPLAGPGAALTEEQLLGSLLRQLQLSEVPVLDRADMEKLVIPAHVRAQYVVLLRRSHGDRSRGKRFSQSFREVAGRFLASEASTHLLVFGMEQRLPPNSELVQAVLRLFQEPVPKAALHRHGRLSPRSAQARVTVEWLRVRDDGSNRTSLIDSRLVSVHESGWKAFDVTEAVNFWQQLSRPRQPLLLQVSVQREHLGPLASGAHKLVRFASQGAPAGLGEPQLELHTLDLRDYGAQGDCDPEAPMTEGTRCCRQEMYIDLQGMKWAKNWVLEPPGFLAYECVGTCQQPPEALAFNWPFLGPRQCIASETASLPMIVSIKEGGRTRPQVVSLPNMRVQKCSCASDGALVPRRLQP
# [4] = molecular target: Calmodulin-1 (Homo sapiens) (UniProt P0DP23); test: small molecules binding calmodulin-1 with EGTA – biochemical, small-molecule microarray, Cy5-labelled CALM1, profiling panel (AID 1111); conditions: Cy5-CALM1 binding fluorescence, higher = more signal;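 also: labelled calmodulin applied in Tris saline Tween buffer holding calcium plus EGTA and DTT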
# [5] = molecular target: Calmodulin-1 (Homo sapiens) (UniProt P0DP23); test: small molecules binding Ca-loaded calmodulin-1 – biochemical, small-molecule microarray, Cy5-labelled CALM1, plus calcium, artefact control for SMM control-protein annotation, profiling panel (AID 1112); conditions: Cy5-CALM1 binding fluorescence, higher = more signal;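 also: score merges spot fluorescence with signal to noise from triplicate slides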
# [6] = probe aWnt5a binding to arrayed compounds – biochemical, biotinylated probe, 635/667 nm fluorescence, primary screen (AID 1113); conditions: small-molecule microarray, higher = more signal;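 also: score merges 667 nm fluorescence intensity with signal-to-noise per printed feature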
# [7] = probe aShh binding to arrayed compounds – biochemical, biotinylated probe, 635/667 nm fluorescence, primary screen (AID 1114); conditions: small-molecule microarray, higher = more signal;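 also: probe is biotin-labelled aShh protein from a stem cell growth factor screen; measures binding of labelled protein to compounds printed on the slide; score merges feature fluorescence at 667 nm with signal-to-noise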
# [8] = probe aNog binding to arrayed compounds – biochemical, biotinylated probe, 635/667 nm fluorescence, primary screen (AID 1115); conditions: small-molecule microarray, higher = more signal;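 also: probe is biotinylated aNog protein used at 0.15 µg/mL for 1 h at 4 C; z-score combines 667 nm fluorescence of each spot with its signal to noise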
# [9] = molecular target: Torsin-1A-interacting protein 1 (Homo sapiens) (UniProt Q5JTV8); test: compound microarray binding of lysate hLAP1 – cell lysate, small-molecule microarray, COS7 lysate, 635/667 nm fluorescence, primary screen (AID 1116); conditions: 635 nm fluorescence, higher = more signal
# Sequence of Torsin-1A-interacting protein 1 (Homo sapiens) (Q5JTV8 whole entry, looked up): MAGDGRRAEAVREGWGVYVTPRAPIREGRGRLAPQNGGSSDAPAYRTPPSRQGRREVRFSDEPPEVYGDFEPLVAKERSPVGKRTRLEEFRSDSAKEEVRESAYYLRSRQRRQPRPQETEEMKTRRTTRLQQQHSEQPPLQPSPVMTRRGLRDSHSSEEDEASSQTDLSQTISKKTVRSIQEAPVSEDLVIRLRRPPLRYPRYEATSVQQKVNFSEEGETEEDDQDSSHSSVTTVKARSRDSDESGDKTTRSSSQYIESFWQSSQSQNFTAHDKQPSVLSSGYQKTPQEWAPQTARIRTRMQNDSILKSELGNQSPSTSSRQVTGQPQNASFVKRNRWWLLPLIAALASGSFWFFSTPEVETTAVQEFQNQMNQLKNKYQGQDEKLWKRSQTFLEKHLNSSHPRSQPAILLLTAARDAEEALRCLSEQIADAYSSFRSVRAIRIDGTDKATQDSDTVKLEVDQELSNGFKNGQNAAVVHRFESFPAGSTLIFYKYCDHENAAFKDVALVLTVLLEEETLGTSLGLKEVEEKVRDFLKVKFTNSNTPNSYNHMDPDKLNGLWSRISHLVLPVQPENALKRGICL
# [10] = molecular target: Alpha-bungarotoxin (Bungarus multicinctus) (UniProt P60615); test: compounds binding labelled alpha-BTX control protein – biochemical, small-molecule microarray, Alexa647 label, 635/667 nm fluorescence, artefact control for SMM control protein annotation, profiling panel (AID 1117); conditions: alpha-BTX-A647 binding fluorescence, higher = more signal
# Sequence of Alpha-bungarotoxin (Bungarus multicinctus) (P60615 whole entry, looked up): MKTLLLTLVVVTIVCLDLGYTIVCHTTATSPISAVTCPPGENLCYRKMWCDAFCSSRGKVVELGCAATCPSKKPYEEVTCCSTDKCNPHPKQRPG
SMILES,composite z-score [1],z-score [2],composite z-score [3],composite z-score [4],composite z-score [5],composite z-score [6],composite z-score [7],composite z-score [8],composite z-score [9],composite z-score [10]
O=C1O[C@H](c2ccccc2)[C@H](c2ccccc2)N2[C@H]1[C@@H](C(=O)N1CCN(c3ncccn3)CC1)[C@]1(C(=O)Nc3ccc(C#CC4=CCCCC4)cc31)[C@H]2c1ccccc1OCCO,0.379,-1.67,0.818,0.858,-0.198,0.212,0.299,0.998,0.201,1.59
C=CCN1C(=O)[C@]2(Cc3ccccc3)N=C(c3ccc(OCCCO)cc3)O[C@@H]2c2ccccc21,1.45,-1.84,0.993,0.893,-0.672,-0.0519,0.531,-0.802,0.251,1.04
COC(=O)c1c(CC[C@@H](CO)NC(=O)N[C@H](Cc2ccccc2)Cn2cc(-c3ccccn3)nn2)oc(C(C)=O)c1C(=O)OC,0.538,-0.563,-0.0385,0.475,-0.556,-0.124,-0.304,-0.158,1.79,1.08
COCC(=C=CC[C@H](O)c1cccc(OCCO)c1)C[C@H](O)c1cc(Cl)cc(Cl)c1O,1.37,-0.566,0.578,-0.0781,-0.821,-0.0478,0.0639,-0.328,1.12,0.0872
COCCOC(=O)N1C(=O)[C@@]2(c3cc(C#CCCO)ccc31)[C@H](c1ccc(O)cc1)N1[C@H](c3ccccc3)[C@H](c3ccccc3)OC(=O)[C@H]1[C@@H]2C(=O)N1CCN(c2ncccn2)CC1,1.17,-0.305,0.613,1.42,0.374,0.594,0.918,2.56,1.68,1.47
OB1C=CCC(CCc2ccccc2)O1 (stereo not given),-1.86,1.1,-0.32,-0.961,-0.455,-0.263,-0.117,-0.39,0.363,-0.725
O=C1C2C=CC(C(O)C=Cc3ccc([N+](=O)[O-])cc3)N(n3cnnc3)C2C(=O)N1Cc1ccccc1 (stereo not given),1.34,-0.93,-0.368,0.596,-0.143,0.0633,-0.0035,0.977,0.832,1.39
C#CCOc1ccc(C[C@@H](C(=O)OC)N(CC#C)[C@@H](/C=C/C2CC2)[C@H](O)Cc2ccccc2)cc1,-0.802,-2.06,-0.336,-1.1,-1.69,-0.2,-0.221,-0.337,0.255,-0.335
COCCOC(=O)N1C(=O)[C@@]2(c3ccccc31)[C@H](C(=O)N1CCc3cc(OC)c(OC)cc3C1)[C@H]1C(=O)O[C@H](c3ccccc3)[C@H](c3ccccc3)N1[C@@H]2c1ccc(O)cc1,1.13,-0.515,0.337,1.38,0.116,-0.0125,-0.0769,0.511,1.94,1.65
CN1CCC(CCCO)=CC1c1cccs1 (stereo not given),-1.03,-0.132,-0.0692,-0.949,-0.431,-0.176,-0.0474,-0.305,0.427,-0.0493
O=C1NC(=O)C2C1C=CC(C(O)c1ccc(I)cc1)N2Nc1ccccn1 (stereo not given),-0.409,-0.533,0.379,0.532,0.267,0.0136,0.282,0.0403,-0.593,0.636
O=C(O)[C@@]1(CCS(=O)(=O)c2ccccc2)N=C(c2ccc(OCCCO)cc2)O[C@H]1c1ccccc1,1.32,-0.124,-0.665,2.47,0.967,-0.0084,0.0639,1.1,1.08,0.524
C=CC[C@]12N=C(c3ccc(OCCCO)cc3)O[C@H]1c1ccccc1N(CCS(=O)(=O)c1ccccc1)C2=O,1.41,-2.26,0.559,1.17,0.289,0.0775,0.54,-0.484,0.863,1.02
COCCOC(=O)N1C(=O)[C@@]2(c3cc(C#Cc4ccc(OC)cc4)ccc31)[C@H](c1ccc(O)cc1)N1[C@H](c3ccccc3)[C@H](c3ccccc3)OC(=O)[C@H]1[C@@H]2C(=O)Nc1nc2ccccc2s1,1.37,-1,0.389,1.18,0.907,-0.0778,-0.262,-0.129,0.373,0.912
C=CCN1C(=O)[C@]2(O[C@H](CCO)[C@@H]([Si](C)(C)c3ccc(OC)cc3)[C@@H]2C)c2cc(N(C=O)c3ccccc3)ccc21,-0.823,-5.14,-0.155,0.393,0.217,-0.096,0.0684,0.337,0.753,0.607
O=C1OCC=C[C@H]2OC34C=CCN(Cn5nnc6ccccc65)C(=O)[C@H]3N(CCCCCO)C(=O)[C@@H]4[C@@H]12 (stereo not given in full),-0.129,-0.0996,-1.3,-0.497,0.0598,0.184,-0.209,0.105,3.17,-0.464
O=C(CS)NCCCCCNC(=O)[C@@H]1C[C@@H]2C(=O)NCC(=O)N2[C@@H]1c1cccc(OCCO)c1,0.275,-0.125,0.387,0.129,-0.193,-0.16,-0.197,-0.137,0.635,-0.315
O=C1C2C=CC(C(O)COCc3ccccc3)N(Nc3ccc([N+](=O)[O-])cc3)C2C(=O)N1c1ccccc1 (stereo not given),1.44,-1.36,0.308,0.823,-0.432,0.0317,0.213,0.525,0.548,1.31
CN1C(=O)C2C=CC(C(O)c3ccccc3)N(N3CCCCC3)C2C1=O (stereo not given),0.876,-0.379,-0.203,0.0777,-0.102,0.28,0.108,-0.52,0.411,0.464
CCOC(=O)[C@H]1C/C=C/C[C@H](C(=O)OCC)C(=O)O[C@H]2[C@@H](OC)O[C@H](CO)[C@@H](OC(=O)c3ccc(Br)cc3)[C@@H]2OC1=O,0.215,-2.74,0.466,0.389,0.502,-0.0704,0.134,0.0795,0.863,0.369
C=C(CCCC)/C(=C/C[C@H](OC(=O)c1ccncc1)c1ccc(OCCO)cc1)c1cc(C(=O)OC)ccc1OC,1.09,-2.01,0.318,0.226,0.176,0.0491,0.216,-0.158,1.26,0.378
O=C1C2C=CC(C(O)c3ccc(F)cc3)N(Nc3ccc([N+](=O)[O-])cc3)C2C(=O)N1c1ccccc1 (stereo not given),0.883,-1.03,-0.424,1.76,0.554,0.155,0.294,0.0676,0.733,1.76
